Data from paper PMC5540273 (PLoS ONE, 2017).
Like-named read-outs stand apart in the source and are kept apart here.

Columns and labels:
ZAK = settings: concentration: 1 μM,replicates: in singlicate; n = 1
ZAP70 = settings: concentration: 1 μM,replicates: in singlicate; n = 1
p38-alpha = test system: T1, p38-alpha; settings: n = 1
T1 construct: gene MAPK14

p38-beta = test system: T2, p38-beta; settings: concentration: 1 μM,replicates: in singlicate; n = 1
T2 construct: gene MAPK11

p38-delta = settings: concentration: 1 μM,replicates: in singlicate; n = 1
p38-gamma = test system: T3, p38-gamma; settings: concentration: 1 μM,replicates: in singlicate; n = 1
T3 construct: gene MAPK12

[1] = concentration: 1 μM,replicates: in singlicate
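Note: KINOMEscan kinase panel screen.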

`C[C@@H](Oc1cc(-c2cnn(C3CCNCC3)c2)cnc1N)c1c(Cl)ccc(F)c1Cl` was tested, and the “%Inh” value (ZAK) was 4%, the “%Inh” value (ZAP70) was 10% and the “%Inh” value (p38-alpha; [1]) was 2%. The “%Inh” value (p38-beta) was 25% and the “%Inh” value (p38-delta) was 30%.
In the case of `C=CC(=O)Nc1cc2c(Nc3ccc(F)c(Cl)c3)ncnc2cc1OCCCN1CCOCC1` [GW781483], the “%Inh” value (ZAK) is reported as 0%, the “%Inh” value (ZAP70) is reported as 31% and the “%Inh” value (p38-alpha; [1]) is reported as 19%. The “%Inh” value (p38-beta) was 0%, the “%Inh” value (p38-delta) was 20% and the “%Inh” value (p38-gamma) was 0%.
With `CNC(=O)c1ccccc1Sc1ccc2c(/C=C/c3ccccn3)n[nH]c2c1` the “%Inh” value (ZAK) was 53%, the “%Inh” value (ZAP70) was 0% and the “%Inh” value (p38-alpha; [1]) was 5%. The “%Inh” value (p38-beta) was 15%, the “%Inh” value (p38-delta) was 10% and the “%Inh” value (p38-gamma) was 25%.
`NC(=O)c1cc(-c2ccccc2)cc2c(C3CCNCC3)c[nH]c12` [GSK301362] was tested, and the “%Inh” value (ZAK) was 0%, the “%Inh” value (ZAP70) was 0% and the “%Inh” value (p38-alpha; [1]) was 0%. The “%Inh” value (p38-beta) was 0%, the “%Inh” value (p38-delta) was 35% and the “%Inh” value (p38-gamma) was 0%.
In the case of `CN(C)CCOc1ccc(-c2cc(-c3c[nH]nc3-c3ccccn3)ccn2)cc1` [GW835314], the “%Inh” value (ZAK) is reported as 60%, the “%Inh” value (ZAP70) is reported as 11% and the “%Inh” value (p38-alpha; [1]) is reported as 16%. For the same molecule, the “%Inh” value (p38-beta) was 4%, the “%Inh” value (p38-delta) was 0% and the “%Inh” value (p38-gamma) was 27%.
For `Cl.Cl.Nc1nc(-c2ccc3c(N)n[nH]c3c2)cc(N2CCCC(NC(=O)c3ccccc3)C2)n1` (stereo not shown) [GSK2286775], the “%Inh” value (ZAK) was 100%, the “%Inh” value (ZAP70) was 0% and the “%Inh” value (p38-alpha; [1]) was 0%. The “%Inh” value (p38-beta) was 0%, the “%Inh” value (p38-delta) was 21% and the “%Inh” value (p38-gamma) was 21%.
In the case of `Nc1nc(Nc2ccccc2)cc(-c2ccc3c(N)n[nH]c3c2)n1` [GSK2225749], the “%Inh” value (ZAK) is reported as 3%, the “%Inh” value (ZAP70) is reported as 0% and the “%Inh” value (p38-alpha; [1]) is reported as 0%. The “%Inh” value (p38-beta) was 0%, the “%Inh” value (p38-delta) was 0% and the “%Inh” value (p38-gamma) was 0%.
`Cc1n[nH]c2ccc(-c3cc(OC[C@@H](N)Cc4ccccc4)cnc3-c3ccoc3)cc12.O=C(O)C(F)(F)F.O=C(O)C(F)(F)F` [GSK507358] was tested, and the “%Inh” value (ZAK) was 0%, the “%Inh” value (ZAP70) was 0% and the “%Inh” value (p38-beta) was 0%. The “%Inh” value (p38-delta) was 50% and the “%Inh” value (p38-gamma) was 33%.
In the case of `CCn1c(-c2nonc2N)nc2c(C#CC(C)(C)O)nc(OCCN)cc21.Cl.Cl` [GSK902056], the “%Inh” value (ZAK) is reported as 14%, the “%Inh” value (ZAP70) is reported as 0% and the “%Inh” value (p38-alpha; [1]) is reported as 0%. The “%Inh” value (p38-beta) was 0%, the “%Inh” value (p38-delta) was 16% and the “%Inh” value (p38-gamma) was 0%.
In the case of `CC(C)N1C(=O)Cc2cc(Nc3ncc(C(F)(F)F)c(NCc4cccc(S(C)(=O)=O)c4)n3)ccc21`, the “%Inh” value (ZAK) is reported as 0%, the “%Inh” value (ZAP70) is reported as 62% and the “%Inh” value (p38-alpha; [1]) is reported as 96.4%. For the same molecule, the “%Inh” value (p38-beta) was 2%, the “%Inh” value (p38-delta) was 0% and the “%Inh” value (p38-gamma) was 0%.
In the case of `COc1ccc(C[C@@H](CN)NC(=O)c2cc(Br)c(-c3ccnc4[nH]ccc34)s2)cc1.Cl.Cl` [GSK1389063], the “%Inh” value (ZAK) is reported as 0%, the “%Inh” value (ZAP70) is reported as 0% and the “%Inh” value (p38-alpha; [1]) is reported as 0%. For the same molecule, the “%Inh” value (p38-beta) was 0%, the “%Inh” value (p38-delta) was 46% and the “%Inh” value (p38-gamma) was 0%.
`Cl.Cl.NC[C@H](Cc1ccc(C(F)(F)F)cc1)NC(=O)c1cc(Br)c(-c2ccnc3[nH]ccc23)s1` [GSK1487252] was tested, and the “%Inh” value (ZAK) was 0%, the “%Inh” value (ZAP70) was 0% and the “%Inh” value (p38-alpha; [1]) was 0%. For the same molecule, the “%Inh” value (p38-beta) was 0%, the “%Inh” value (p38-delta) was 12% and the “%Inh” value (p38-gamma) was 38%.
For `Cl.Oc1cc(-c2nc(-c3ccccc3)[nH]c2-c2ccncc2)ccc1Cl` [SB-386023], the “%Inh” value (ZAK) was 25%, the “%Inh” value (ZAP70) was 15% and the “%Inh” value (p38-alpha; 1 µM) was 85%. For the same molecule, the “%Inh” value (p38-beta) was 26%, the “%Inh” value (p38-delta) was 0% and the “%Inh” value (p38-gamma) was 36%.
With `Cc1ccc(-n2nc(C(C)(C)C)cc2NC(=O)Nc2ccc(OCCN3CCOCC3)c3ccccc23)cc1` [GW839464] the “%Inh” value (ZAP70) was 0%, the “%Inh” value (p38-beta) was 56% and the “%Inh” value (p38-delta) was 90.5%.
For `O=C(NCCNc1ccnc(NCc2ccc(F)cc2)n1)c1cc2ccccc2s1` [GSK1379944], the “%Inh” value (ZAK) was 14%, the “%Inh” value (ZAP70) was 0% and the “%Inh” value (p38-alpha; [1]) was 77%. The “%Inh” value (p38-beta) was 0%, the “%Inh” value (p38-delta) was 40% and the “%Inh” value (p38-gamma) was 0%.
In the case of `Cl.Cl.NC[C@H](CC1CCCCC1)NC(=O)c1cc(Br)c(-c2ccnc3[nH]ccc23)s1` [GSK1581427], the “%Inh” value (ZAK) is reported as 0%, the “%Inh” value (ZAP70) is reported as 0% and the “%Inh” value (p38-alpha; [1]) is reported as 0%. The “%Inh” value (p38-beta) was 0%, the “%Inh” value (p38-delta) was 4% and the “%Inh” value (p38-gamma) was 0%.
For `Cc1occc1-c1nc(N)c(OC[C@@H](N)Cc2c[nH]c3ccccc23)cc1-c1cc2c(C)n[nH]c2cn1` [GSK1660450], the “%Inh” value (ZAK) was 31%, the “%Inh” value (ZAP70) was 0% and the “%Inh” value (p38-beta) was 0%. For the same molecule, the “%Inh” value (p38-delta) was 22% and the “%Inh” value (p38-gamma) was 24%.
In the case of `Cc1ccc2c(-c3ccncc3)c(-c3ccc(F)cc3)nn2c1.Cl` [GW461484], the “%Inh” value (ZAK) is reported as 14%, the “%Inh” value (ZAP70) is reported as 0% and the “%Inh” value (p38-alpha; [1]) is reported as 99.9%. The “%Inh” value (p38-beta) was 39%, the “%Inh” value (p38-delta) was 13% and the “%Inh” value (p38-gamma) was 12%.
For `Cc1cc(C(=O)Nc2ccc(Oc3ccc4nc(NC(=O)C5CC5)cn4n3)cc2)nn1-c1ccccc1`, the “%Inh” value (ZAK) was 48%, the “%Inh” value (ZAP70) was 0% and the “%Inh” value (p38-alpha; [1]) was 11%. The “%Inh” value (p38-beta) was 27%, the “%Inh” value (p38-delta) was 0% and the “%Inh” value (p38-gamma) was 52%.
`CN(C)CC(O)COc1ccc(Nc2nccc(-c3cnn4nc(N5CCOCC5)ccc34)n2)cc1` (stereo not shown) [GW767488] was tested, and the “%Inh” value (ZAK) was 14%, the “%Inh” value (ZAP70) was 36% and the “%Inh” value (p38-alpha; [1]) was 6%. For the same molecule, the “%Inh” value (p38-beta) was 23%, the “%Inh” value (p38-delta) was 38% and the “%Inh” value (p38-gamma) was 73%.
`C[C@@H]1CCN(C(=O)CC#N)C[C@@H]1N(C)c1ncnc2[nH]ccc12` was tested, and the “%Inh” value (ZAK) was 0%, the “%Inh” value (ZAP70) was 0% and the “%Inh” value (p38-alpha; [1]) was 1%. The “%Inh” value (p38-beta) was 13%.
In the case of `CC(C)Nc1cc(-c2ccc3c(N)n[nH]c3c2)nc(N)n1` [GSK2221681], the “%Inh” value (ZAK) is reported as 0%, the “%Inh” value (ZAP70) is reported as 0% and the “%Inh” value (p38-alpha; [1]) is reported as 0%. The “%Inh” value (p38-beta) was 0%, the “%Inh” value (p38-delta) was 1% and the “%Inh” value (p38-gamma) was 2%.
In the case of `CCN(CC)CCOc1ccc(Nc2ncc3cc(-c4c(Cl)cccc4Cl)c(=O)n(C)c3n2)cc1` [SB-601273], the “%Inh” value (ZAK) is reported as 94.2%, the “%Inh” value (ZAP70) is reported as 63% and the “%Inh” value (p38-alpha; [1]) is reported as 100%. The “%Inh” value (p38-beta) was 98.1%, the “%Inh” value (p38-delta) was 16% and the “%Inh” value (p38-gamma) was 18%.
With `O=C(NCCCN1CCOC1=O)c1cnc(NCc2cc(Cl)ccc2Cl)nc1NC1CCCC1` the “%Inh” value (ZAK) was 10%, the “%Inh” value (ZAP70) was 0% and the “%Inh” value (p38-alpha; [1]) was 9%. The “%Inh” value (p38-beta) was 0%, the “%Inh” value (p38-delta) was 44% and the “%Inh” value (p38-gamma) was 1%.
In the case of `Cc1cc2cn[nH]c2cc1-c1cccc2c(N)c(C(N)=O)nnc12`, the “%Inh” value (ZAK) is reported as 21%, the “%Inh” value (ZAP70) is reported as 32% and the “%Inh” value (p38-alpha; [1]) is reported as 0%. For the same molecule, the “%Inh” value (p38-beta) was 2%, the “%Inh” value (p38-delta) was 0% and the “%Inh” value (p38-gamma) was 52%.
With `C[C@H]1Oc2cc(cnc2N)-c2c(nn(C)c2C#N)CN(C)C(=O)c2ccc(F)cc21` the “%Inh” value (ZAK) was 0%, the “%Inh” value (ZAP70) was 0% and the “%Inh” value (p38-alpha; [1]) was 9%. The “%Inh” value (p38-beta) was 18%, the “%Inh” value (p38-delta) was 0% and the “%Inh” value (p38-gamma) was 5%.
For `CCN(CC)CCCCNc1ncc2cc(-c3c(Cl)cccc3Cl)c(NC(=O)NC(C)(C)C)nc2n1`, the “%Inh” value (ZAK) was 1%, the “%Inh” value (ZAP70) was 0% and the “%Inh” value (p38-alpha; [1]) was 98.2%. The “%Inh” value (p38-beta) was 81%, the “%Inh” value (p38-delta) was 28% and the “%Inh” value (p38-gamma) was 26%.
